About 7,900 targets were measured; listed, in parts, are those with a hit and a random draw of the rest. About 0.6% of all pairs of compound and target were hits. Unmarked numbers belong to inactive results.
What was measured:
Experiment in all cases: log2 fold change, soluble protein after heating vs DMSO (PISA); higher = thermal stabilisation; K562 cells, 10 uM, 30 min; active = over 0.2 and 3.5 SD of the protein, either way, in both replicates (recomputed)
[1] = compound: COC1=CC=C(C=C1)CN2C=CC3=C2C=C(C=C3)C(=O)NO
Summary of the method: (§1)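 K562 cells at 2×10^6 cells/mL were treated with 10 μM compound for 30 min. Aliquots were heated for 3 min across 48°C-58°C, pooled, and extracted in PBS with 0.5% NP-40 at 4°C; soluble protein was the supernatant after 21,000xg for 90 min. Soluble protein was quantified by TMTpro 16plex LC-MS/MS with channel sums equalised, and reported as log2 fold change in thermal stability against DMSO controls, with values from duplicates.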

filanesib = compound: CON(C)C(=O)N1N=C(c2cc(F)ccc2F)S[C@@]1(CCCN)c1ccccc1 [filanesib]
Summary of the method: as §1

zotarolimus = compound: CO[C@H]1C[C@@H]2CC[C@@H](C)[C@@](O)(O2)C(=O)C(=O)N2CCCC[C@H]2C(=O)O[C@H]([C@H](C)C[C@@H]2CC[C@H](n3cnnn3)[C@H](OC)C2)CC(=O)[C@H](C)/C=C(\C)[C@@H](O)[C@@H](OC)C(=O)[C@H](C)C[C@H](C)/C=C/C=C/C=C/1C [zotarolimus]
Summary of the method: as §1

idasanutlin = compound: COc1cc(C(=O)O)ccc1NC(=O)[C@@H]1N[C@@H](CC(C)(C)C)[C@](C#N)(c2ccc(Cl)cc2F)[C@H]1c1cccc(Cl)c1F [idasanutlin]
Summary of the method: as §1

alisertib = compound: COc1cc(Nc2ncc3c(n2)-c2ccc(Cl)cc2C(c2c(F)cccc2OC)=NC3)ccc1C(=O)O [alisertib]
Summary of the method: as §1

[2] = compound: COc1cc2nc(-c3cc(F)ccc3O)nc(N[C@@H]3CNC[C@H]3C(C)(C)O)c2cc1OC
Summary of the method: as §1

gefitinib = compound: COc1cc2ncnc(Nc3ccc(F)c(Cl)c3)c2cc1OCCCN1CCOCC1 [gefitinib]
Summary of the method: as §1

[3] = compound: COc1cccc2cc(-c3nc([C@H]4CC[C@H](C(=O)O)CC4)n4ncnc(N)c34)[nH]c12
Summary of the method: as §1

lapatinib = compound: CS(=O)(=O)CCNCc1ccc(-c2ccc3ncnc(Nc4ccc(OCc5cccc(F)c5)c(Cl)c4)c3c2)o1 [lapatinib]
Summary of the method: as §1

pictilisib = compound: CS(=O)(=O)N1CCN(Cc2cc3nc(-c4cccc5[nH]ncc45)nc(N4CCOCC4)c3s2)CC1 [pictilisib]
Summary of the method: as §1

Sequence of UniProt P17936 (P17936 whole entry, looked up): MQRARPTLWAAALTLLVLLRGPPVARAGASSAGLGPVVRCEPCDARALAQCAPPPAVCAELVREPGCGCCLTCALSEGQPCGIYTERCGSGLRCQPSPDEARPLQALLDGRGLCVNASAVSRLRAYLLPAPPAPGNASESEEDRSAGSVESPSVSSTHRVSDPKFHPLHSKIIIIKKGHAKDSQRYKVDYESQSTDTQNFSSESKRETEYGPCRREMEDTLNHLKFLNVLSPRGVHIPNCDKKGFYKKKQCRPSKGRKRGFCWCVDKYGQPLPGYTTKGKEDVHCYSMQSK
Sequence of UniProt Q6NUT3 (Q6NUT3 whole entry, looked up): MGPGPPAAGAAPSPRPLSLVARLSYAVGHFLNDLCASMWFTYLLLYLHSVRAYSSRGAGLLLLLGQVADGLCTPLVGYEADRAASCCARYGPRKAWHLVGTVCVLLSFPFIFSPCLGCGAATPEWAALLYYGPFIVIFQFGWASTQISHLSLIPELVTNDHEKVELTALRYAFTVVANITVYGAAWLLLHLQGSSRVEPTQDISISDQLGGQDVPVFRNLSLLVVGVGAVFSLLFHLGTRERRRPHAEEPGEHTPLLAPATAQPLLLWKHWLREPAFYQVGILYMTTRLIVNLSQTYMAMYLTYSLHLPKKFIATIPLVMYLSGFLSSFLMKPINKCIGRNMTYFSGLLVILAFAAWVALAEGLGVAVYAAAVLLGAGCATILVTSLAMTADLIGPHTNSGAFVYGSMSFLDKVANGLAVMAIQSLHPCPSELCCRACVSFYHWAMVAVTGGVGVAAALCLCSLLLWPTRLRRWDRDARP
Sequence of UniProt Q9BQK8 (Q9BQK8 whole entry, looked up): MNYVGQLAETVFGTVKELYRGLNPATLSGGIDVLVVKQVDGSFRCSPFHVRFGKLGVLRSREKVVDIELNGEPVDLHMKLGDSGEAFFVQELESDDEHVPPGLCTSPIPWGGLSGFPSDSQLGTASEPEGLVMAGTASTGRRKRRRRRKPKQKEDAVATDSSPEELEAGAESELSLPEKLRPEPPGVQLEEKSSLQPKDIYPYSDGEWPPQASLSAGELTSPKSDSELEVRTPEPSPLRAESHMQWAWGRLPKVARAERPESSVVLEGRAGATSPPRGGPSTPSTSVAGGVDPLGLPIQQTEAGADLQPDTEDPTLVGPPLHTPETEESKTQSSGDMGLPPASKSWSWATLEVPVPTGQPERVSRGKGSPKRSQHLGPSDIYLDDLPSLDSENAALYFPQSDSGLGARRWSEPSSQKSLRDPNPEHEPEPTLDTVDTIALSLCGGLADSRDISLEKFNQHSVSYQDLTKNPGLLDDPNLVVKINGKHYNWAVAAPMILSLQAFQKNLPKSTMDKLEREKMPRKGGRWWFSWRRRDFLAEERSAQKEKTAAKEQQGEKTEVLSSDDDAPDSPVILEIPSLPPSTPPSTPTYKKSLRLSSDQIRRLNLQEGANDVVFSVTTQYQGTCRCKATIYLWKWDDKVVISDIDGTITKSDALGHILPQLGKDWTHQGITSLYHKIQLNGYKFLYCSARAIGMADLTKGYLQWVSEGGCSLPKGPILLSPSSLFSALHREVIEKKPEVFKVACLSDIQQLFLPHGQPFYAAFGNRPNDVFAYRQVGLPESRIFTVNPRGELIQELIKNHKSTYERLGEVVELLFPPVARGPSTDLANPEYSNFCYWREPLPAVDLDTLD
Sequence of UniProt Q9H1H9 (Q9H1H9 whole entry, looked up): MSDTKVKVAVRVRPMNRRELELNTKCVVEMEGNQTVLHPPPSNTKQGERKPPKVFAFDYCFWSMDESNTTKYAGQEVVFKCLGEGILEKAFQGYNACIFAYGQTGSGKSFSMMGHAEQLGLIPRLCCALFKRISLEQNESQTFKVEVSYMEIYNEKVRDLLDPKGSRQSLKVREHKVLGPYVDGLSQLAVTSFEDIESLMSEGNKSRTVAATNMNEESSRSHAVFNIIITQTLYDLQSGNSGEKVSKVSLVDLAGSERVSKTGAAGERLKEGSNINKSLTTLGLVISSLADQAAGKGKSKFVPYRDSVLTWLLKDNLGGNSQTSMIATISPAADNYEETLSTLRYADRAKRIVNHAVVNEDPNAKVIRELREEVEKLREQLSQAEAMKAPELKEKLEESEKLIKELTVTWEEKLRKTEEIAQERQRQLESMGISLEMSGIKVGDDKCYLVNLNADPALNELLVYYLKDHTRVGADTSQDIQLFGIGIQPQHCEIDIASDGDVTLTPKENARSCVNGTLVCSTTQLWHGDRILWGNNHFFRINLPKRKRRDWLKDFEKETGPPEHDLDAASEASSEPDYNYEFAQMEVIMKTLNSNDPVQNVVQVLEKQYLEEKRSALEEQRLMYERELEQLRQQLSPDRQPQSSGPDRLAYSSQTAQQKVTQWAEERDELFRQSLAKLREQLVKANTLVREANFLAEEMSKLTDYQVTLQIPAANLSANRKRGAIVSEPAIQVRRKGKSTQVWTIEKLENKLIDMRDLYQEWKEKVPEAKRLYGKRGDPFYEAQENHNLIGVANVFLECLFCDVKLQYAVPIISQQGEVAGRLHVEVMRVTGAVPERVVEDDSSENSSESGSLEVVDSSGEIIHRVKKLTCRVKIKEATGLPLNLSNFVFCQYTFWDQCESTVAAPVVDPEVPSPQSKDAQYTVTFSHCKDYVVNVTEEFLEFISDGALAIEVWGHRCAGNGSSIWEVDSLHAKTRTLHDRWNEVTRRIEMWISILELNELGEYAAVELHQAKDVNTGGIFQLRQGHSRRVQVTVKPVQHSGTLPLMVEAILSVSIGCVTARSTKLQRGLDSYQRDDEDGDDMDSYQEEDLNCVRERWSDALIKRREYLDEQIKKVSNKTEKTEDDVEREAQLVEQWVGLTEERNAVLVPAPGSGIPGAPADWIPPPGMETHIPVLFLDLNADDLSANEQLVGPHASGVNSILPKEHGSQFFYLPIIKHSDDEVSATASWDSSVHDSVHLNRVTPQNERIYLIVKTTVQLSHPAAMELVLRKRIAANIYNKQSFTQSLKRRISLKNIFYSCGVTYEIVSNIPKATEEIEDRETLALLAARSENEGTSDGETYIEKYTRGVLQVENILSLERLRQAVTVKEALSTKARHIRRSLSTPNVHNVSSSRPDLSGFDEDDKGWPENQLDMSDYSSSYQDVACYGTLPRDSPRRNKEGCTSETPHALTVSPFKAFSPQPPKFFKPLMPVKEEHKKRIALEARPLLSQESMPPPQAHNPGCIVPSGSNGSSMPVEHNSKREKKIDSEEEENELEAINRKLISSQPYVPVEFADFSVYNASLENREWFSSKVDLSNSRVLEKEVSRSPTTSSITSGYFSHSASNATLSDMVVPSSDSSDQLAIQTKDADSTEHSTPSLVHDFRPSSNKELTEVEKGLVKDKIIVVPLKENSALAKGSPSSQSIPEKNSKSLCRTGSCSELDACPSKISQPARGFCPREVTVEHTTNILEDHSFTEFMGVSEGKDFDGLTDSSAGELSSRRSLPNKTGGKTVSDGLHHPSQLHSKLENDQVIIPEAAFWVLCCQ
Sequence of UniProt Q13422 (Q13422 whole entry, looked up): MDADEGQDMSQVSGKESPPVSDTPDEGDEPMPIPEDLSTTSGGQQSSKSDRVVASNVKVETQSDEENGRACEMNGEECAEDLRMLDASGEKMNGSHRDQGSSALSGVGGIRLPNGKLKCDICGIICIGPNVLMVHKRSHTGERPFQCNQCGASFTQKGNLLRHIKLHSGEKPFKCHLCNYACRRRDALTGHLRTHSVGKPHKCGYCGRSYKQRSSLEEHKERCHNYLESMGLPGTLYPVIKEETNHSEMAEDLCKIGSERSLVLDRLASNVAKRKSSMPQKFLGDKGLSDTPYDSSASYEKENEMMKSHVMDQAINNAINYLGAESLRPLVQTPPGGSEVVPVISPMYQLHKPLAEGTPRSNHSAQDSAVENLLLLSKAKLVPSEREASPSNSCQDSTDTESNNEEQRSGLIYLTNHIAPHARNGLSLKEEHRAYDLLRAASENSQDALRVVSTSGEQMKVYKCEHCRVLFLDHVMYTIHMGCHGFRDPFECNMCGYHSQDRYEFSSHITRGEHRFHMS
Sequence of UniProt Q9NX70 (Q9NX70 whole entry, looked up): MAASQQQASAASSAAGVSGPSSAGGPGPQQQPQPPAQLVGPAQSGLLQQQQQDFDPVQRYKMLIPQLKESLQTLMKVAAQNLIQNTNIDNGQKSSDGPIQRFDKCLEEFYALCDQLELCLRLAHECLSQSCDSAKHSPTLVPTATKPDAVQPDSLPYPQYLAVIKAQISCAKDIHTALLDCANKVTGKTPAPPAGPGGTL
Sequence of UniProt Q8WYH8 (Q8WYH8 whole entry, looked up): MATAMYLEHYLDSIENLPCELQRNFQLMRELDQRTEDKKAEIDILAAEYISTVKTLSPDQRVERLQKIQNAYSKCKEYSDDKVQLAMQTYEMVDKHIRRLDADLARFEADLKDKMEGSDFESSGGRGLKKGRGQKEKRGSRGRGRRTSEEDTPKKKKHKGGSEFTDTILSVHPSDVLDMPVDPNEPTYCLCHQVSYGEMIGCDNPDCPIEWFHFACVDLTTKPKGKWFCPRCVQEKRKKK
Sequence of UniProt Q9UPY8 (Q9UPY8 whole entry, looked up): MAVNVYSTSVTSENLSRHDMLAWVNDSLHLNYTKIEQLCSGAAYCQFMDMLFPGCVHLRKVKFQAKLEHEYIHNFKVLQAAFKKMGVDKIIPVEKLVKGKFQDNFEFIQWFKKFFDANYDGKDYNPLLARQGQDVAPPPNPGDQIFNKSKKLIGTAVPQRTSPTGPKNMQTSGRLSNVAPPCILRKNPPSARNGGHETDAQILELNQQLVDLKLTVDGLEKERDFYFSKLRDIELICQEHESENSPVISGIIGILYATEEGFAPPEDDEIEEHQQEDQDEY
Sequence of UniProt Q9NQX7 (Q9NQX7 whole entry, looked up): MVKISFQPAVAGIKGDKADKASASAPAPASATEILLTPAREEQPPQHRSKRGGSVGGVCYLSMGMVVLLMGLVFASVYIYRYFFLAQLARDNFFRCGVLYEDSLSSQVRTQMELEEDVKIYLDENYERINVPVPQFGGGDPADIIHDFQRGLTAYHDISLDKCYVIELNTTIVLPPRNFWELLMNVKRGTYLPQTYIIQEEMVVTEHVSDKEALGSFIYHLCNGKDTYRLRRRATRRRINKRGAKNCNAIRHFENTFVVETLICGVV

| Target | log2 fold change [1] | log2 fold change (filanesib) | log2 fold change (zotarolimus) | log2 fold change (idasanutlin) | log2 fold change (alisertib) | log2 fold change [2] | log2 fold change (gefitinib) | log2 fold change [3] | log2 fold change (lapatinib) | log2 fold change (pictilisib) |
| --- | --- | --- | --- | --- | --- | --- | --- | --- | --- | --- |
| KCTD2 (UniProt Q14681) | 0.068 | 0.154 | -0.148 | 0.116 | -0.012 | 0.402 | 0.025 | 0.154 | -0.413 | 0.426 |
| IGFBP3 isoform 2 (UniProt P17936) | 0.176 | -0.272 | -1.02 (active) | 0.535 |  | -0.103 |  |  | 0.085 | -0.085 |
| LGALS8 isoform 2 (UniProt O00214) | 0.202 | 0.264 | 0.053 | 0.182 | -0.021 |  |  | -0.278 |  | -0.183 |
| MDN1 (UniProt Q9NU22) | 0.066 | -0.095 | -0.002 | -0.058 | -0.056 | -0.031 | -0.003 | 0.022 | -0.005 | 0.001 |
| JAK3 (UniProt P52333) | -0.216 | -0.019 | 0.018 |  | 0.052 | -0.083 | -0.047 | -0.02 | 0.01 | -0.056 |
| LENG8 (UniProt Q96PV6) | 0.205 | 0 | -0.061 | -0.151 | -0.149 |  | -0.056 | -0.016 |  | -0.002 |
| KPNA1 (UniProt P52294) | -0.115 | 0.072 | 0.065 | 0.019 | 0.078 | 0.083 | 0.011 | -0.042 | 0.01 | 0.094 |
| MAN2B2 (UniProt Q9Y2E5) | -0.077 | -0.027 |  | -0.012 | 0.022 | -0.038 | 0.044 | 0.075 | -0.026 |  |
| IL10RB (UniProt Q08334) | -0.161 | 0.299 |  | -0.008 |  | 0.048 | 0.088 |  | 0.011 | 0.025 |
| LOX (UniProt P28300) |  |  |  |  | -0.111 |  | -0.391 | 0.146 |  |  |
| LMBRD1 (UniProt Q9NUN5) |  | -0.39 (active) | 0.049 | 0.102 | -0.022 | -0.062 | 0 | 0.059 | -0.026 | -0.03 |
| MAPRE3 isoform 2 (UniProt Q9UPY8) | 0.192 |  | 0.008 | 0.155 |  | -0.176 | -0.02 |  | -0.265 |  |
| KMT2C isoform 3 (UniProt Q8NEZ4) |  | 0.029 | -0.028 | 0.012 | -0.028 |  | 0.058 | -0.027 |  | 0.229 |
| MED29 (UniProt Q9NX70) |  |  |  | 0.1 | -0.571 | -0.77 (active) | 0.058 | 0.115 | -0.028 |  |
| LSR isoform 3 (UniProt Q86X29) |  | 0.188 | 0.115 |  | -0.011 | 0.041 |  | 0.033 | 0.073 |  |
| MFAP3 (UniProt P55082) |  | -0.092 |  | 0.192 |  |  |  |  |  |  |
| KIZ (UniProt Q2M2Z5) | -0.008 |  | 0.269 | -0.019 |  | -0.064 |  |  | 0.066 | -0.215 |
| LRRFIP1 isoform 4 (UniProt Q32MZ4) | -0.061 |  | 0.202 | 0.108 |  |  |  |  |  | -0.046 |
| MFSD12 isoform 3 (UniProt Q6NUT3) |  | -0.197 | 0.024 | -0.097 |  |  |  |  |  | 0.069 |
| KXD1 (UniProt Q9BQD3) |  |  | 0.073 | -0.021 | -0.019 | 0.042 |  | 0.342 (active) | -0.054 | 0.063 |
| ITPRID2 (UniProt P28290) | 0 |  |  |  |  | 0.141 |  |  | -0.141 |  |
| MAP4 isoform 5 (UniProt P27816) |  | -0.039 |  | -0.025 | 0.143 | -0.033 | -0.005 | -0.045 | 0.036 |  |
| MGRN1 isoform 2 (UniProt O60291) | -0.015 |  | -0.017 | -0.108 |  | 0.069 |  |  | -0.238 | -0.004 |
| ING5 (UniProt Q8WYH8) | 0.208 |  | 0.014 |  | 0.003 | 0.127 |  | 0.179 | -0.128 |  |

| Target | log2 fold change [1] | log2 fold change (filanesib) | log2 fold change (zotarolimus) | log2 fold change (idasanutlin) | log2 fold change (alisertib) | log2 fold change [2] | log2 fold change (gefitinib) | log2 fold change [3] | log2 fold change (lapatinib) | log2 fold change (pictilisib) |
| --- | --- | --- | --- | --- | --- | --- | --- | --- | --- | --- |
| KLHL18 (UniProt O94889) |  | 0 | 0.022 | -0.048 | -0.068 | -0.048 | 0.057 | 0.038 | 0.071 | 0.09 |
| MAGEA8 (UniProt P43361) | 0.061 |  | 0.108 | 0.002 |  | 0.057 | -0.069 |  | -0.032 | 0.145 |
| LPIN3 isoform 2 (UniProt Q9BQK8) |  | 0.006 | 0.011 | -0.075 | 0.022 | 0.111 | -0.029 | -0.01 | 0.022 | 0.147 |
| ITM2C (UniProt Q9NQX7) |  | -0.275 | -0.047 | -0.061 |  | -0.12 | -0.092 |  | -0.045 | -0.149 |
| LAPTM4B (UniProt Q86VI4) |  | 0.186 |  |  | -0.027 |  |  | 0.007 |  | 0.017 |
| MARCHF3 (UniProt Q86UD3) |  | -0.272 |  |  |  | 0.027 | -0.195 |  | -0.033 |  |
| KIF13A isoform 4 (UniProt Q9H1H9) |  | -0.684 | 0.03 | -0.081 |  |  |  |  |  |  |
| MAPK11 (UniProt Q15759) | -0.126 |  |  |  |  |  |  |  |  | 0.068 |
| MAP4K4 isoform 6 (UniProt O95819) |  | -0.018 | -0.162 |  |  |  | -0.028 | -0.179 |  |  |
| LRRCC1 (UniProt Q9C099) |  |  |  | -0.069 |  |  |  |  |  |  |
| IGFBP6 (UniProt P24592) |  |  | -1.03 (active) | 0.776 (active) |  |  |  |  |  |  |
| IPP (UniProt Q9Y573) |  |  |  | 0.051 |  |  |  |  |  |  |
| MAPK7 (UniProt Q13164) | -0.066 |  |  | 0.003 |  |  |  |  |  | 0.108 |
| LIN52 (UniProt Q52LA3) |  |  |  |  | -0.924 (active) |  |  | 0 |  |  |
| KMT5A (UniProt Q9NQR1) |  | 0.976 (active) |  |  |  |  |  |  |  | 0.368 |
| KIF1B isoform 3 (UniProt O60333) |  |  |  |  | 0.251 |  |  | -0.037 |  |  |
| IKZF1 isoform 2 (UniProt Q13422) |  | -0.075 | 0.1 |  | 0.079 |  | -0.044 | -0.031 |  |  |
| LEPROT (UniProt O15243) |  |  | -0.056 | 0.31 | -0.027 |  |  | 0.041 |  | -0.212 |
| MAGED1 isoform 2 (UniProt Q9Y5V3) |  | 0.264 | 0.001 | 0.054 |  | -0.058 | 0.228 |  | 0.034 |  |
| MCOLN3 (UniProt Q8TDD5) |  |  |  |  | 0.058 | 0.068 | -0.04 | -0.035 | -0.02 | 0.044 |
| IP6K1 (UniProt Q92551) |  | 0.037 | 0.151 | -0.044 | 0.042 | 1.11 (active) |  | 0.091 | 0.128 | 0.13 |
| IKZF1 (UniProt R9R4D9) | -0.167 |  | -0.192 |  |  | 0.084 |  |  | 0.037 | 0.059 |
| MFSD1 isoform 6 (UniProt Q9H3U5) |  | -0.123 | -0.108 | -0.01 | -0.035 | 0.019 | -0.021 | 0.181 | -0.026 | 0.055 |
| LSR (UniProt M0QZL9) |  | 0.168 |  |  |  |  |  |  |  |  |

From the supplement of paper PMC10849652
